Here are results for 67 compounds from PubChem BioAssay AID504834 (National Center for Advancing Translational Sciences (NCATS), 2011).

Hit rate of the full screen: of about 320,000 compounds, about 22,000 (6.9%) were called active. Entries that show only a call come without a potency. Inconclusive results (about 27%) are left out. Calls come from the whole dose curve; as a rule, active = well fitted inhibition curve with a large enough effect; inconclusive = small, poorly fitted or top-dose-only effect, or another doubt; inactive = no such curve, though single readings can be large or run the other way. The full list was thinned out, with actives kept by preference.
Potency is the fitted concentration of half-maximal effect.

A short description of the test: Primary qHTS for delayed death inhibitors of the malarial parasite plastid, 96 hour incubation. Particulars: P. falciparum luciferase reporter growth; series mostly up to 28.7 µM. In outline:
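Delayed-death screen, second-generation endpoint: infected erythrocytes, 2% hematocrit, 0.05% parasitemia final; 96 hours at 37 C, 5% CO2; luciferase detection reagent; luminescence decrease equals reduced growth.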
On the technique in general: In qHTS, concentration-response curves come from the screen itself.
Regarding `O=C(CN(c1ccc2c(c1)OCCO2)S(=O)(=O)c1ccccc1)Nc1ccc2c(c1)OCO2`, the Potency result was “inactive”. Then `CCOc1ccc(OCC(=O)Nc2c3c(nn2C(C)(C)C)CS(=O)(=O)C3)cc1`, with “inactive”; and `CCOc1cc(CN2CCCC(CO)(Cc3ccc(F)cc3F)C2)ccc1OC` (configuration not stated), with “inactive”. Then `Cc1ccc(-c2nn(C(C)(C)C)c3ncnc(N)c23)cc1`, with 2.33 µM (active); and `Cc1ccc(O)c(/C=N/NC(=O)COc2ccc3c(C)cc(=O)oc3c2)c1`, with 10.4 µM (active). With `COc1cc(CN2CCCC(C(=O)c3ccc(SC)cc3)C2)cc(Cl)c1O` (configuration not stated), the Potency entry is “inactive”. Then `CCOC(=O)C1CCCN(S(=O)(=O)c2ccc(-n3cnnn3)c(C)c2)C1` (configuration not stated), with “inactive”; and `CCCNS(=O)(=O)c1ccc2c(c1)CCCN2C(C)=O`, with “inactive”. Then `COc1ccc(C2=NS(=O)(=O)N(C)C(C(=O)N3CCCCC3)=C2)cc1`, with “inactive”; and `CCN(C(=O)CSc1ncnc2c1cnn2-c1ccccc1)C1CCS(=O)(=O)C1` (configuration not stated), with “inactive”. For `CC(=O)NS(=O)(=O)c1ccc(N/C(N)=N/c2nc(C)cc(C)n2)cc1` the value was “inactive”.

Take `O=C(COC(=O)c1cccc(Cl)c1)NC1CCCCCCC1`: the Potency result was “inactive”.

In the case of `CC(=O)Nc1cccc(C(=O)Nc2nc(C)cs2)c1`, the Potency entry is “inactive”.

On to `Cc1cc(N/N=C/c2ccccc2F)c2ccccc2n1`, for which the Potency entry is “inactive”. For `CSc1ccccc1NC(=O)COC(=O)CCCOc1ccc(C)cc1`, the Potency result was “inactive”. As for `Cc1cc(C)cc(NC(=O)c2cccc(NC(=O)C3C4CC5OC(=O)C3C5C4)c2)c1` (configuration not stated), the Potency was 0.0738 µM (active). Then `Cn1c(SCC(=O)N/N=C/c2ccc(O)c(O)c2)nc2ccccc21`, with “inactive”. For `O=C(CS(=O)(=O)Cc1ccccc1)NCC1CCCO1` (configuration not stated) the value was 2.94 µM (active); for `CC(=O)Nc1cccc(NC(=O)CSc2nccn2Cc2ccc(F)cc2)c1`, “inactive”; for `COc1ccc(-c2c3c(=O)n(C)c(=O)n(C)c3cn2-c2cccc(OC)c2)cc1`, “inactive”.

Consider `NC(=O)c1cc(S(=O)(=O)NCCCc2ccco2)cs1`, for which the Potency result is “inactive”. Then `CCn1cc(C(=O)NCCO)c(=O)c2cc(F)c(N3CCN(C)CC3)cc21`, with “inactive”; and `COc1ccc(-c2oc3ncn(Cc4ccco4)c(=N)c3c2-c2ccc(OC)cc2)cc1`, with 6.57 µM (active); and `CNS(=O)(=O)c1cccc(C(=O)OCCCC(=O)c2ccccc2)c1`, with “inactive”. On to `N#CC1(NC(=O)COC(=O)Cc2n[nH]c(=O)c3ccccc23)CCCCC1`, for which the Potency result was “inactive”. Then `COc1ccc(NC(=O)C2CCCN(S(=O)(=O)c3cccc4cccnc34)C2)cc1OC` (configuration not stated), with 10.4 µM (active); and `CC1C(=O)Nc2ccccc2N1C(=O)c1c(F)cccc1F` (configuration not stated), with “inactive”; and `COCCN(C(=O)COC(=O)Cc1cccc(OC)c1)c1c(N)n(Cc2ccccc2)c(=O)[nH]c1=O`, with “inactive”. Then `CC(C)CN(C(=O)c1cccc(S(=O)(=O)N2CCCCC2)c1)C1CCS(=O)(=O)C1` (configuration not stated), with “inactive”. Then `CCCn1nnnc1NCc1ccc(OC)cc1`, with “inactive”; and `COc1ccc(C2(C)ON(c3ccccc3C(F)(F)F)C2=O)cc1` (configuration not stated), with 2.62 µM (active). Turning to `COc1ccccc1CNS(=O)(=O)c1c(C)[nH]c(C)c1C(=O)N1CCCCC1`, the Potency entry was “inactive”. For `COc1ccccc1Oc1ccc(N2CC(C(=O)OCC(=O)c3ccc(F)cc3)CC2=O)cc1` (configuration not stated) the value was “inactive”; for `CC(C)C(C(=O)NCc1ccco1)N(CC1CCCO1)C(=O)CNS(=O)(=O)c1ccc(F)cc1` (configuration not stated), “inactive”. For `COc1ccc(CNS(=O)(=O)c2cc(-c3cc(C)no3)ccc2C(C)C)cc1` the value was “inactive”. As to `O=C(NCCCN1CCCC1=O)c1ccc(S(=O)(=O)Nc2ccccc2)cc1`, the Potency result was “inactive”.

As for `O=C(O)CSc1c2c(nc3cc(C(=O)Nc4cccc(C(F)(F)F)c4)ccc13)CCCC2`, the Potency result is “inactive”. Take `Nc1ncc(CN2CCCC(C(=O)Nc3ccc(-c4ccco4)cc3)C2)cn1` (configuration not stated): the Potency entry was “inactive”. Consider `Oc1ccc(N=Nc2nccs2)c(O)c1`, for which the Potency is 11.7 µM (active). Consider `COCCCn1c(SCC(=O)Nc2ccccc2)nnc1-c1ccncc1`, for which the Potency entry is “inactive”.

Take `CC/C(=N\NC(=O)c1c(C)nc2ccccn12)c1ccc(Cl)cc1`: the Potency entry was “inactive”. For `O=C(COC(=O)Cn1[nH]c(=O)c2ccccc2c1=O)Nc1c(Cl)cccc1C(F)(F)F` the value was “inactive”; for `COc1ccc(C2Nc3ccccc3C(=O)N2Cc2ccccc2)cc1Cn1nnc2ccccc21` (configuration not stated), 3.29 µM (active); for `CN(C(=O)COC(=O)c1ccc(Br)o1)c1c(N)n(Cc2ccccc2)c(=O)[nH]c1=O`, “inactive”.

Regarding `CCCC(C)c1nnc(NC(=O)C2CC(=O)N(c3ccc(OCC)cc3)C2)s1` (configuration not stated), the Potency entry is “inactive”. For `CCN1c2nc3c(C)cccn3c(=O)c2CC2(C(=O)N(C)C(=O)N(C)C2=O)C1C` (configuration not stated), the Potency was 3.29 µM (active). Then `Cc1ccc(-n2c(SCC(=O)NCCC3=CCCCC3)nc3n[nH]c(C)c3c2=N)cc1Cl`, with “inactive”; and `Cc1cccc(NC(=O)c2cccc(C(=O)Nc3cccc(C)c3C)n2)c1C`, with “inactive”. For `CC(C)(C)NC(=O)CSc1nnc(NC(=O)CCc2ccccc2)s1` the value was “inactive”. For `CC(C)OC(=O)CN1C(=O)C(=O)c2ccccc21` the value was 2.08 µM (active); for `CCC(=O)N1CCc2cc(S(=O)(=O)CCC(=O)N3CCN(c4ccccc4F)CC3)ccc21`, “inactive”.

Regarding `O=C(NCc1ccc2c(c1)OCO2)c1ccc(Cl)s1`, the Potency result is “inactive”. For the compound `Cn1c(N)c(C(=O)COC(=O)c2cnc(Cl)c(Cl)c2)c(=O)n(C)c1=O`, the Potency result was “inactive”. For `Cc1nc(-c2ccc([N+](=O)[O-])cc2)c(-c2ccccc2)o1` the value was “inactive”. `O=[N+]([O-])c1cc(S(=O)(=O)CCCN2CCOCC2)ccc1F`: the Potency is 10.4 µM (active). For `O=C1NCC(=O)N(Cc2ccccc2)/C1=C/c1ccccc1` the value was “inactive”; for `Cc1ccc(S(=O)(=O)N(C)CC(=O)OCC(=O)N2CC(=O)Nc3ccccc32)cc1`, “inactive”; for `Cc1ccc(CN2C(=O)CCC2C(=O)NCCCN2CCCCC2C)cc1` (configuration not stated), “inactive”.

In the case of `COc1ccc(NC(=O)CSc2nc3ccccc3c(=O)n2C)cc1`, the Potency is 1.85 µM (active). Then `COC(=O)c1cccc(N(C(=O)CNC(=O)c2cccs2)C(C(=O)NCC2CCCO2)c2ccc(OC)c(OC)c2)c1` (configuration not stated), with “inactive”; and `O=C(O)CCCn1cc(NC(=O)COc2cccc(Cl)c2)cn1`, with 14.7 µM (active). Turning to `CCOc1ccc(OCC(=O)OC(C)C(=O)NC2CCCCC2C)cc1` (configuration not stated), the Potency result is “inactive”. With `COCCCNC(=O)[C@H]1N2C(=O)c3ccccc3C2SC1(C)C` (some centres not stated), the Potency entry is “inactive”. On to `CC1=CC(C)(C)N(C(=O)CSc2nnc(-c3ccccc3)o2)c2ccc(C)cc21`, for which the Potency was 13.1 µM (active). Then `CCCCCN(C(=O)CCC(=O)OCCOc1ccc(OC)cc1)c1c(N)n(CCCC)c(=O)[nH]c1=O`, with “inactive”; and `CC(OC(=O)CCCOc1ccccc1)C(=O)Nc1ccc(Cl)cn1` (configuration not stated), with “inactive”; and `CNC[C@H](CC1CCCCC1)NC[C@H](NCCC1CCCC1)[C@H](C)O`, with 11.7 µM (active).
